# Only some compounds are listed: those with a hit (about 18% of all), similar ones and a draw of the others.
# TDP1 cell CPT: qHTS for Inhibitors of human tyrosyl-DNA phosphodiesterase 1 (TDP1): qHTS in cells in presence of CPT; Potency, µM (titrated, usually from 46.2 µM), for inactives: at the highest dose activity change, negative = growth inhibition, hits mostly inhibitors; chicken DT40 Tdp1-/-;hTDP1 cells + 20 nM CPT, ATP luminescence, 48 h; 12% of 420,000 active; note: potency is the fitted concentration of half-maximal effect; % is set by controls: 0 for no effect and ±100 for the full control effect; nearly all actives have a fitted effect of over 55% in size
#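 Chicken DT40 Tdp1-/- cells stably complemented with human TDP1 were seeded at 400 cells/well in medium containing 20 nM camptothecin, exposed to pin-transferred compounds, and grown at 37 °C for at least 48 hr. Viability was read as ATP luminescence.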
# TGFb inhibitor: qHTS for Inhibitors of TGF-b; HepG2 CAGA-GFP TGF-b/SMAD3 reporter, GFP fluorescence, 18 h; TGF-beta stimulated, 500 pg/mL final; Potency, µM (top dose mostly 46.1 µM), without a hit: at the highest dose activity, negative = inhibition, most hits filed as inhibitors; 1.2% of 410,000 active; AID 588855, 2011; note: potency is the fitted concentration of half-maximal effect; % is set by controls: 0 for no effect and ±100 for the full control effect; nearly all actives have a fitted effect of over 65% in size
#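 TGF-beta reporter screen: HEPG2 CAGA-GFP, 1% FBS, 500 pg/mL TGF-beta final, 18 h; per-cell GFP summed per well; curves fitted and categorized by class.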
# HepG2 viability: qHTS for Inhibitors of TGF-b: Cytotox Counterscreen | AID 588856, 2011 | HepG2 CAGA-GFP viability, ATP luminescence, 18 h | 0.76% of 410,000 active | Potency, µM (titrated, usually from 46.1 µM), without a hit: at the highest dose activity change, negative = cytotoxicity, hits mostly cytotoxic; note: potency is the fitted concentration of half-maximal effect
#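 HepG2 CAGA-GFP cells (1000/well, DMEM with 1% FBS) received compound, then TGF-beta at 500 pg/mL final, and were incubated 18 hours at 37 degrees C. Viability was read by CellTiter-Glo luminescence. Media-only wells were set as complete cell-killing and DMSO as no toxicity.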
# TDP1 cell noCPT: qHTS for Inhibitors of human tyrosyl-DNA phosphodiesterase 1 (TDP1): qHTS in cells in absence of CPT; DT40 Tdp1-/- hTDP1 cells, no CPT, ATP luminescence, 48 h; Potency, µM (doses to about 46.2 µM), for the others: at the top dose activity change, negative = growth inhibition, actives largely listed as inhibitors; 15% of 420,000 active; AID 686978, 2013; note: potency is the fitted concentration of half-maximal effect; % is set by controls: 0 for no effect and ±100 for the full control effect; nearly all actives have a fitted effect of over 55% in size
#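 Readout: luminescence from CellTiter-Glo after 30 min in the dark at RT. Cells: DT40 Tdp1-/- with stable hTDP1, 400/well. Exposure: compounds alone, ≥48 hr, 37 °C.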
# TDP1 inh: qHTS Assay for Inhibitors of Tyrosyl-DNA Phosphodiesterase (TDP1); Potency, µM (doses to about 130 µM), for the others: at the top dose activity change, negative = inhibition, most hits filed as inhibitors; 0.28% of 350,000 active; recombinant TDP1, AlphaScreen DNA substrate cleavage; Tyrosyl-DNA phosphodiesterase 1 (Homo sapiens), Q9NUW8; note: potency is the fitted concentration of half-maximal effect; % is set by controls: 0 for no effect and ±100 for the full control effect; nearly all actives have a fitted effect of over 40% in size
# Target sequence (Q9NUW8 whole entry, looked up): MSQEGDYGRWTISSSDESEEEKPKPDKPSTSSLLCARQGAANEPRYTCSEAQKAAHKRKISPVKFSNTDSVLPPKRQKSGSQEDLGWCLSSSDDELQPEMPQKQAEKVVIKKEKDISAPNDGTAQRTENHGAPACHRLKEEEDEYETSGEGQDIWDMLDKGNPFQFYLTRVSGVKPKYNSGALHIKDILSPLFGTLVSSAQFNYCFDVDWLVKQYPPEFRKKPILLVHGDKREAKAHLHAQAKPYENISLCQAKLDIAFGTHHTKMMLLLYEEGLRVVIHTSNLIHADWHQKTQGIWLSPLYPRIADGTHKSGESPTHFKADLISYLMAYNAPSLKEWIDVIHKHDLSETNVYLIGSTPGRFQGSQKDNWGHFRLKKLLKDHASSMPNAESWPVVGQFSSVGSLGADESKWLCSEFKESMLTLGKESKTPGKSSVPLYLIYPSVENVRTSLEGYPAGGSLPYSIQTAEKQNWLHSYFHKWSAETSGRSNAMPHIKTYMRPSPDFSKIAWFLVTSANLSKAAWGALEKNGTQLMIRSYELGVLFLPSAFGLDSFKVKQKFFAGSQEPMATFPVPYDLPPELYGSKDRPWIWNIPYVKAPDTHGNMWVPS
#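 Recombinant human Tdp1 (E. coli-expressed, 1 nM final) preincubated with compounds 15 min at room temperature, then 5'-biotin/3'-phosphotyrosine-FITC DNA substrate (15 nM final) added for 5 min. AlphaScreen beads (10 ug/ml final) added 10 min; cleavage lowers signal.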
# IL1B secr inh: qHTS for Inhibitors of Inflammasome Signaling: IL-1-beta AlphaLISA Primary Screen. THP-1 LPS/ATP IL-1B secretion, AlphaLISA, 16 h; stronger effect = lower value. activity change, % at 57.5 µM. 4.7% of 360,000 active; in the data active = activity change below about -50%; inconclusive = mostly about -30% to -49%; note: % is set by controls: 0 for no effect and ±100 for the full control effect
#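 Secreted IL-1B measured by AlphaLISA bead assay after 16 h compound exposure of THP-1 cells; compounds (final up to 57.5 uM) added 1 h before LPS (250 ng/mL) and ATP (1.25 mM) stimulation; lower signal means less secretion.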
# * = called active by the depositor; ? = inconclusive; . = no result given; ! = a repeat was not active; [ ] = another dose, or the depositor's remark. Unless noted, calls come from the whole dose curve; as a rule, active = well fitted curve in the direction sought with a large enough effect; inconclusive = small, poorly fitted or top-dose-only effect, or another doubt; inactive = no such curve, though single readings can be large; an effect the other way counts as inactive or inconclusive.
SMILES,TDP1 cell CPT,TGFb inhibitor,HepG2 viability,TDP1 cell noCPT,TDP1 inh,IL1B secr inh
CCCCCn1c(=N)c(S(=O)(=O)c2ccccc2)cc2c(=O)n3ccccc3nc21,.,4.3%,-7.2%,.,.,.
CCOC(=O)CN=C1CC(C)(C)CC2=C1Sc1ncnc(N(C)C)c1N2,13µM*,-12.7%,-20.3%,23.1µM*,6.2%,28.4
CSc1ccccc1C(=O)OCC(=O)NC1CC1,10.1%,-1.8%,-20.8%,-5.6%,.,2.2
COc1ccc(N2C(=O)CC(Sc3nnc(-c4ccccc4)o3)C2=O)cc1 (centres undefined),2.91µM*,-2.7%,-100.9%,2.91µM*,-4.2%,-28.8
COC(=O)c1cnc2c(c(C)nn2C)c1OC,2.9%,-8.3%,-6.1%,-25.1%,0.0%,.
COC(=O)C1CCN(Cc2ccc3c(c2)CN(C(=O)C2CCCN(c4ccccn4)C2)CCO3)CC1 (centres undefined),-13.6%,.,.,-27.9%,.,.
Cn1c(=O)c2cc(NC(=O)NCCc3ccccc3)ccc2n1Cc1cccc(C(F)(F)F)c1,?,-27.0%,-11.8%,23.1µM*,.,-10.4
COc1ccc2c(c1OC)C(=O)N1N=C(c3ccc(Cl)cc3)CC21 (centres undefined),-1.6%,-22.3%,-24.0%,?,0.6%,-81.9*
O=C(N/N=C/c1ccc(C(F)(F)F)cc1)c1ccc(O)cc1,?,-19.1%,-20.0%,?,0.0%,?
O=C1/C(=C/c2ccccc2)CCCc2ccccc21,-16.2%,0.7%,-9.0%,?,4.2%,-19.3
COc1ccc(-c2nc(C#N)c(N3CCN(c4ccccc4)CC3)o2)cc1,1.3%,-9.9%,-43.5%,-28.9%,5.3%,-2.8
CCO[C@@H]1OC(C(=O)NCc2ccccc2)=C[C@H](c2cn(C(C)=O)c3ccccc23)[C@H]1CCCO,?,-6.0%,-8.5%,18.4µM*,6.4%,-53.5*
OCC1OC(c2ccc3c(c2)OCO3)C=CC1Oc1ccc(C2CCCC2)cc1 (centres undefined),.,.,.,.,9.0%[21 µM],.
CCOC(=O)c1ccccc1NC(=O)Cc1ccc(S(=O)(=O)N2CCCC2)s1,?,0.4%,-17.0%,?,0.3%,-18.5
COC(=O)c1ccc(C(C(=O)NC2CCCCC2)N(Cc2ccc(F)cc2)C(=O)Cc2cccs2)cc1 (centres undefined),9.2µM*,-22.9%,-14.9%,11.6µM*,0.0%,-7.6
Cc1cnc(C)c(-c2ccc(F)c3c2OC(CNC(=O)Cc2c(C)[nH]c4ccccc24)C3)n1 (centres undefined),-3.6%,.,.,-30.0%,.,.
CN(c1ccc(OCC(=O)N2CCN(c3ccc(F)cc3)CC2)cc1)S(=O)(=O)c1cccs1,?,-22.9%,4.2%,25.9µM*,8.1%,-20.9
OC(COc1ccccc1)Cn1c2ccccc2c2ccccc21 (centres undefined),?,?,-46.6%,?,-1.2%,0.0
Cc1ccccc1NC(=O)Nc1nnc([C@@H]2C[C@H](O)[C@@H](CO)O2)s1,-11.9%,-10.6%,-24.9%,-11.2%,.,10.6
O=C(CNC(=O)c1ccccc1)OCCCOC(=O)CNC(=O)c1ccccc1,5.1%,12.6%,2.7%,7.1%,5.5%,4.8
Oc1ccc(Cl)cc1/C=N/c1nccs1,12.6µM*,?,-27.6%,11.2µM*,3.1%,12.9
COc1ccccc1CCNC(=O)C1CCN(c2nnc(C)c3c(C)n(-c4ccc(C)cc4)nc23)CC1,4.61µM*,?,3.55µM*!,2.91µM*,-16.7%,-9.8
c1cncc(CNc2nc(-c3cccnc3)nc3ccccc23)c1,?,0.0%,-6.5%,0.4%,.,-5.2
COc1ccc(CNC(=O)C2Cc3c(-c4ccc5c(c4)OCO5)ccnc3O2)cc1OC (centres undefined),18.4µM*,1.1%,-3.5%,11.6µM*,.,-4.6
CCCN(CCC)c1ncnc2nc[nH]c12,?,?,-2.5%,?,1.1%,20.1
SMILES,TDP1 cell CPT,TGFb inhibitor,HepG2 viability,TDP1 cell noCPT,TDP1 inh,IL1B secr inh
CCCN(C(=O)C1CCCN(c2ncnc3c2nc2n3CCCCC2)C1)c1ccc(F)cc1 (centres undefined),18.4µM*,4.4%,-24.0%,20.6µM*,4.4%,45.8
C[C@@H]1CCCCO[C@@H](CN(C)CC2CCCCC2)[C@@H](C)CN([C@H](C)CO)C(=O)c2cc(NS(=O)(=O)c3ccc(Cl)cc3)ccc2O1,16.4µM*,?,-118.8%,13µM*,.,?
Cc1ccc(Cn2ccc(=O)c(OCc3ccccc3)c2C)cc1,?,4.5%,11.8%,?,1.0%,16.4
CCN(CC)c1ccc(S(=O)(=O)N2CCOCC2)cc1NC(=O)CN1CCN(Cc2ccccc2)CC1,16.4µM*,?,-27.6%,14.6µM*,7.5%,-0.1
COc1ccccc1/C=C/C(=O)OCC(=O)c1c[nH]c2ccccc12,?,-7.2%,-1.3%,20.6µM*,-4.5%,29.2
COc1ccccc1N1CCN(C(=O)CSc2nnc3n2C(C)(C)Cc2ccccc2-3)CC1,13µM*,?,-49.1%,14.6µM*,1.0%,-28.1
Cc1ccc(S(=O)(=O)N(C)C)cc1NC(=O)CCNC(=O)c1ccco1,-2.0%,-5.3%,-15.7%,-8.7%,-10.8%,-2.2
Cc1ccc(C(=O)Nc2ccc(S(=O)(=O)N3CCOCC3)cc2)cc1C,?,-16.0%,-59.7%,?,.,-0.6
Cc1ccn2c(NC3CCCC3)c(-c3ccncc3)nc2c1,?,-14.7%,-11.5%,?,3.4%,-11.4
O=S(=O)(c1ccc(Cl)cc1)c1nnn2c1nc(NCc1cccs1)c1sccc12,?,39.8%,-2.1%,23.1µM*,2.6%,.
CCNC(=O)c1ccccc1-c1nc(-c2ccccc2Cl)no1,?,0.0%,19.1%,18.4µM*,7.4%,14.6
Cc1nnc(NC(=O)C2CCN(S(=O)(=O)c3ccc(F)c(F)c3)CC2)o1,9.1%,5.3%,3.2%,2.0%,0.7%,17.1
CCOc1ccc(OCC)c(NC(=O)C2CCN(c3nnc(-n4cccc4)s3)CC2)c1,-16.9%,19.1%,-0.3%,13.5%,-1.1%,.
O=c1c2nc(Br)n([C@@H]3O[C@@H]4CO[P@@](O)(=S)O[C@H]4[C@H]3O)c2nc2[nH]c(-c3ccccc3)cn12,.,.,.,.,22.4µM*,.
COc1ccc([N+](=O)[O-])cc1-c1[nH]c(-c2ccc(C(=O)O)cc2)nc1-c1ccccc1,-6.2%,-2.1%,-1.2%,-0.6%,.,30.7

# High-throughput results deposited in PubChem by National Center for Advancing Translational Sciences (NCATS).
